Laboratory results: PubChem BioAssay
Values joined by “and” are separate entries in the source; they are usually repeats but may differ in a detail not shown here. Equal entries are not always repeated. Results filed as inconclusive are left out. For some of these results: Entries with a potency or affinity are not part of this list. Active and inactive are the calls of the source. Unless noted, the rule behind the calls is not given here.

Key:
[1] = molecular target: 6-phosphogluconate dehydrogenase, decarboxylating (Homo sapiens) (UniProt P52209); test: 6PGD enzyme inhibitors, primary screen, biochemical, human, recombinant enzyme, NADPH absorbance (AID 1159550;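 active = at least 20% inhibition of 6-phosphogluconate dehydrogenase activity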); conditions: recombinant 6PGD, NADPH absorbance 341 nm; at 10 µM; stronger effect = higher value
Sequence of 6-phosphogluconate dehydrogenase, decarboxylating (Homo sapiens) (P52209 whole entry, looked up): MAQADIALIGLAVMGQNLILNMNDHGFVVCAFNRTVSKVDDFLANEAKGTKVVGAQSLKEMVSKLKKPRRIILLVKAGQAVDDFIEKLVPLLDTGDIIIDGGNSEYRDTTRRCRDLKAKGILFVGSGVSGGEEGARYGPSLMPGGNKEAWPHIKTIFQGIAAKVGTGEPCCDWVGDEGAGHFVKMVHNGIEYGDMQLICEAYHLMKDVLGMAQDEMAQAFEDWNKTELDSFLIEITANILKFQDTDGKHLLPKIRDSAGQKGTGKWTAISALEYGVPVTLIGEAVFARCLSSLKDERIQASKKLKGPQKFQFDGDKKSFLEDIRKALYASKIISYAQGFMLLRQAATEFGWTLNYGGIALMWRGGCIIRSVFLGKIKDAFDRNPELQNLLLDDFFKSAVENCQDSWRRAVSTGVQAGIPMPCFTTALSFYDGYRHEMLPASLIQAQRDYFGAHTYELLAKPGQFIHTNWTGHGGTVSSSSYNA

[2] = differential killing of epithelial or mesenchymal cells, primary screen, imaging, PC-3E GFP, TEM4-18 mCherry, co-culture (AID 1345086;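 active = compounds killing one labelled cell type while sparing the other, by normalised counts and ratio limits, not self-fluorescent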;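 for all read-outs here: cells exposed to compound for 72 h before imaging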;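 for red/green cell ratio (normalised): normalised mesenchymal count divided by normalised epithelial count so high means epithelial killing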); conditions: imaging cell counts, at 1 µM; for red/green cell ratio (normalised): actives lie on both sides
[3] = tested on: Aerobactin synthetase IucA (Klebsiella pneumoniae hvKP1); test: Biochemical IucA enzyme inhibition primary screen of the Spectrum library (AID 1346200); conditions: malachite green pyrophosphate, A620, at 8 µM, stronger effect = lower value;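 note: 100% = wells without compound and 0% = wells lacking enzyme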
[4] = tested on: Aerobactin synthetase IucA (Klebsiella pneumoniae, hypervirulent); test: IucA enzyme inhibition, biochemical, LOPAC library, absorbance readout (AID 1346212); conditions: IucA enzyme assay, absorbance (OD) readout; stronger effect = lower value; concentration not given here;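 note: 100% = no compound wells and 0% = no enzyme wells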
[5] = sensitizers of A549 cells to miR-34 induction, primary screen, imaging, A549 dox-inducible miR-34, nuclei and caspase counts (AID 1347080;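 active = compounds whose cell count with miR-34 switched on is under 0.7 times the count with it off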); conditions: A549 miR-34 inducible, Hoechst nuclei count, 48 h
[6] = molecular target: Mitogen-activated protein kinase 7 (Homo sapiens) (UniProt Q13164); test: ERK5 transactivation activators in reporter cells, primary screen, cell-based, HTS (AID 1508626;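 active = luciferase signal above three times the same-plate solvent-only control wells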;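 note: luciferase driven by Gal4-ERK5 fusion binding five Gal4 sites before minimal TATA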); conditions: HeLa Gal4-ERK5 transactivation, 18 h, at 5 µM, stronger effect = higher value
Sequence of Mitogen-activated protein kinase 7 (Homo sapiens) (Q13164 whole entry, looked up, the tested form may be a part): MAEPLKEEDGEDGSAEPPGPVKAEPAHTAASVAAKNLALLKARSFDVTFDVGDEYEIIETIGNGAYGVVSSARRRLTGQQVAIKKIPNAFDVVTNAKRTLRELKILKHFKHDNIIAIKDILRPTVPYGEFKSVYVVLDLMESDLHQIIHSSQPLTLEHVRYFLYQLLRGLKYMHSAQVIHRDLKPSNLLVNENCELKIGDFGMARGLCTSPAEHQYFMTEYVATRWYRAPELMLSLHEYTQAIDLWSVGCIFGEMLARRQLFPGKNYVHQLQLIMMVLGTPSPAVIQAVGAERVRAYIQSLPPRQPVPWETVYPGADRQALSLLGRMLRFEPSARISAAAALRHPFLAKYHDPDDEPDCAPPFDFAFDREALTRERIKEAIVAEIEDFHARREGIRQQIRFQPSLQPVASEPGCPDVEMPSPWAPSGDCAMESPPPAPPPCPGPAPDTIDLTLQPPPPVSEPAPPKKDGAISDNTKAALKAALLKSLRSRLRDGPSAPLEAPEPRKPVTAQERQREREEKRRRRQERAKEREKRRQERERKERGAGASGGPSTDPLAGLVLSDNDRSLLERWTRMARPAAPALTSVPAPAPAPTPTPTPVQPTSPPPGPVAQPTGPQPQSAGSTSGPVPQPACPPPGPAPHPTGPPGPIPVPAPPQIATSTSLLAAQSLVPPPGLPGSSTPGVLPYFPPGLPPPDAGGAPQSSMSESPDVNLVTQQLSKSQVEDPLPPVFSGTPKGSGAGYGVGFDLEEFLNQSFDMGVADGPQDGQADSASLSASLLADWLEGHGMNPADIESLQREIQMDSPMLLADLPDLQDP

[7] = viability rescue of complex I mutant cybrids, primary screen, cell-based, galactose medium, ATP luminescence (AID 1645843;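 active = z-score of at least 1.8 in each of two replicates, scored against plate mean and spread of sample wells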;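 note: positive z means more ATP and so rescue of galactose-driven cybrid death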); conditions: complex I mutant cybrid cells, 72 h, stronger effect = higher value
[8] = liver-stage malaria parasite growth inhibition, primary screen, cell-based, HepG2, luciferase luminescence, HepG2 viability (AID 624349; in the data active = parasite load remaining mostly below about 12%, no sharp cut-off; inactive = mostly above about 10%;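 note: 100% = mean of DMSO negative control wells on the same plate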); conditions: P. berghei liver stage in HepG2, luciferase luminescence, concentration not given here; parasite load remaining: stronger effect = lower value; viability: measured here: HepG2 viability without parasites
[9] = molecular target: NAD(+) hydrolase SARM1 (Homo sapiens) (UniProt Q6SZW1); test: SARM1 TIR NADase inhibitors, cell lysate, NAD-Glo luminescence (AID 1508614;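 active = compound whose remaining NAD level is above about 45 nM, limit read from the data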;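 note: higher remaining NAD means stronger inhibition of SARM1 NADase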); conditions: SAM-TIR HEK293T lysate NADase, at 1 µM, stronger effect = higher value
Sequence of NAD(+) hydrolase SARM1 (Homo sapiens) (Q6SZW1 whole entry, looked up): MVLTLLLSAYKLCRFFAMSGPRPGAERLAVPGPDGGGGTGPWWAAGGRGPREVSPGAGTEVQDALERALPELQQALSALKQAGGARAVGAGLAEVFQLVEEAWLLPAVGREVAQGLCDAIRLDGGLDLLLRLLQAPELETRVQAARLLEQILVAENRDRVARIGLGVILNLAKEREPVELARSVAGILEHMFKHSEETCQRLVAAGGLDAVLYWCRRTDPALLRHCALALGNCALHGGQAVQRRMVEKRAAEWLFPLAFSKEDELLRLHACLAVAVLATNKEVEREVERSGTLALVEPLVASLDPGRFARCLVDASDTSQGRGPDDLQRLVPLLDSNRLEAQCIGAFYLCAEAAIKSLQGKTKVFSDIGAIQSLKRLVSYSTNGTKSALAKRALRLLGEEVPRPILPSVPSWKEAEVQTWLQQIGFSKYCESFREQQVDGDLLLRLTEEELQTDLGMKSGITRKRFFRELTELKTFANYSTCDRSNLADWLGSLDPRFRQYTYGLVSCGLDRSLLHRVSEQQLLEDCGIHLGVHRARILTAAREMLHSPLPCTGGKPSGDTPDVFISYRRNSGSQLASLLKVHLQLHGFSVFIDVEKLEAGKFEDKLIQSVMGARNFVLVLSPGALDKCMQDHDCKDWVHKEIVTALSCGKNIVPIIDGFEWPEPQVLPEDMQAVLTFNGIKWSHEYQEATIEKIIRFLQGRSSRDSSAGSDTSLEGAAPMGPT

[10] = survival rescue of mitochondrial mutant cells in low glucose, primary screen, MELAS cybrids, Rieske KO mouse fibroblasts, CellTiter-Glo (AID 1508586;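 active = mean z-score across replicates of 1.96 or higher in either the MELAS or the Rieske mutant cell line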;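 note: z relative to plate mean and SD of compound and empty wells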)
[11] = molecular target: ATP-dependent translocase ABCB1 (Homo sapiens) (UniProt P08183); test: MDR1 (ABCB1) efflux transporter inhibition, cell-based (AID 377; in the data active = fluorescence slope change above about 50%); conditions: MDR1-expressing cells, fluorescent substrate accumulation slope; stronger effect = higher value; concentration not given here
Sequence of ATP-dependent translocase ABCB1 (Homo sapiens) (P08183 whole entry, looked up): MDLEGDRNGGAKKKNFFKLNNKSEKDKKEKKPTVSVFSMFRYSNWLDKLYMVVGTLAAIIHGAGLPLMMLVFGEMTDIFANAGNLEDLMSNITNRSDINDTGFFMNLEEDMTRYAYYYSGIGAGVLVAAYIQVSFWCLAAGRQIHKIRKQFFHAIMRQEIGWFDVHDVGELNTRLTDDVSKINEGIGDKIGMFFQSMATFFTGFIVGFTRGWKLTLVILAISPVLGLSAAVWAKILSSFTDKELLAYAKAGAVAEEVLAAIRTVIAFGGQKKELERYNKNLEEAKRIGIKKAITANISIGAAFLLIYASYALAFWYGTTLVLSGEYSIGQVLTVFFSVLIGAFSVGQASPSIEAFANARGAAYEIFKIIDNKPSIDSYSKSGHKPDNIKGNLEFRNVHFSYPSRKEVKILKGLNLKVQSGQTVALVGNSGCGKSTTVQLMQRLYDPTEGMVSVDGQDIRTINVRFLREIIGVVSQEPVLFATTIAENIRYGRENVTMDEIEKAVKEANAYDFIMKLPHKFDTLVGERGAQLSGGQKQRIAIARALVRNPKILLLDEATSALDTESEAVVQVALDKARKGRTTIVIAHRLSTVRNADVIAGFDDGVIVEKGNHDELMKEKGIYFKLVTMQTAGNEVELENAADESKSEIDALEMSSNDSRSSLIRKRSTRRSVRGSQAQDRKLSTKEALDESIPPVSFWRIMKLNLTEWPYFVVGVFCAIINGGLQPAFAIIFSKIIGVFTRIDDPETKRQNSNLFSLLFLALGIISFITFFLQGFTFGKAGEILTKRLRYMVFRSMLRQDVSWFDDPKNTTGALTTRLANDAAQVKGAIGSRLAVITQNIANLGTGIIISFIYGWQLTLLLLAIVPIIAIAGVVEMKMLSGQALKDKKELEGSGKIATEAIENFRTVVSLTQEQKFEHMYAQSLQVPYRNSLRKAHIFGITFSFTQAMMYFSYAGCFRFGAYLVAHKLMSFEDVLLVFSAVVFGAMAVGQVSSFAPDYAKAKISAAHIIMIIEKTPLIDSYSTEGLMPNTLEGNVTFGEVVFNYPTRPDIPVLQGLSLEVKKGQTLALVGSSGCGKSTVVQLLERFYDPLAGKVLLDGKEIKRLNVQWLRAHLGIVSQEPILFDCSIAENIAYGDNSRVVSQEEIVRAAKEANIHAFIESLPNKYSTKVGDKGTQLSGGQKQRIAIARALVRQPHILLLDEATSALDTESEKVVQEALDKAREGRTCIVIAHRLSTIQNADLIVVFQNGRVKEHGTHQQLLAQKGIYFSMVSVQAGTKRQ

[12] = hESC survival regulators, cell-based (AID 493140); conditions: human embryonic stem cell survival screen; stronger effect = higher value;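 note: cells exposed to compounds for four days before counting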
[13] = polyglutamine-triggered caspase-3 activation inhibitors, cell-based (AID 1583); conditions: polyglutamine-induced caspase-3 activation, cell assay; stronger effect = higher value;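 tested at 10 µM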
[14] = suppressors of polyQ aggregation in yeast, 75Q-TubU reporter (AID 1593); conditions: Yeast 75Q polyglutamine aggregation reporter
[15] = rescue of polyQ-huntingtin neuronal dysfunction in worms, whole organism, C. elegans mechanosensory neurons, N-terminal huntingtin (AID 1599); conditions: touch response, stronger effect = higher value
[16] = inhibitors of mitochondrial cytochrome c release, biochemical, purified mitochondria (AID 1603); conditions: stronger effect = lower value;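 note: mouse liver mitochondria challenged with calcium chloride; signal normalized to the plate average as 100%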
[17] = inhibitors of polyQ protein aggregation (AID 1604); conditions: polyglutamine-induced protein aggregation inhibition assay; stronger effect = higher value; tested at 2.5 µM
[18] = enhancers of glutamate uptake in motor neurons, MN-1 cell line (AID 1612); conditions: MN-1 motor neuron cells, stronger effect = higher value;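 note: tested at 1 µM final; 0% = mean of DMSO vehicle wells on each plate; positive means more glutamate uptake than control and negative means less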
[19] = reducers of polyQ inclusions in PC12 cells, cell-based, NGF-treated PC12, GFPQ80 (AID 1614); conditions: PC12 NGF-treated GFP-polyQ80 inclusion reduction;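 note: lower means fewer inclusions and 0 means no inclusions at all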
[20] = suppressors of polyglutamine aggregation in yeast, 75Q-TubH (AID 1616); conditions: S. cerevisiae 75Q-TubH polyglutamine aggregation suppression; stronger effect = higher value
[21] = counts scaled to control wells, 1 = unselective
[22] = measured here: epithelial PC-3E GFP cell survival
[23] = measured here: mesenchymal TEM4-18 mCherry cell survival
[24] = measured here: relative caspase fold change +Dox/-Dox
[25] = measured here: total cells with miR-34 induction, stronger effect = lower value
[26] = measured here: total cells without miR-34 induction
[27] = MELAS cybrid survival, CellTiter-Glo 48 h, stronger effect = higher value
[28] = Rieske KO mouse fibroblast survival, CellTiter-Glo 72 h

O=C(O)CCCOc1ccc(Cl)cc1Cl
inhibition [1]: -17.1% (inactive) | red/green cell ratio (normalised) [2, 21]: 0.77 (inactive) | normalised cell number [2, 22]: 1.36 | normalised cell number [2, 23]: 1.05 | activity remaining [3]: 103% (inactive)

O=C(O)CC[N+](=O)[O-]
inhibition [1]: -4.59% (inactive) | red/green cell ratio (normalised) [2]: 1.06 (inactive) | normalised cell number [2, 22]: 0.86 | normalised cell number [2, 23]: 0.91 | activity remaining [3]: 105% (inactive) | remaining activity [4]: 116% (inactive) | fold change ([5]; stronger effect = lower value): 1.06 (inactive) | fold change [5, 24]: 2.1 | cell count [5, 25]: 10800 | cell count [5, 26]: 10200 | luciferase signal [6]: 152 AU (inactive) | z-score [7]: -0.29 (inactive)

O=C1C=C2C=C[C@@H]3C[C@@]2(O1)[C@H]1CCCCN31
parasite load remaining [8]: 73.8% (inactive) | viability [8]: 90.5% | inhibition [1]: 6.02% (inactive) | red/green cell ratio (normalised) [2]: 0.9 (inactive) | normalised cell number [2, 22]: 1.21 | normalised cell number [2, 23]: 1.09 | activity remaining [3]: 109% (inactive) | remaining NAD [9]: 10 nM (inactive) | luciferase signal [6]: 92 AU (inactive)

C[C@H]1CCCC(=O)CCC/C=C/c2cc(O)cc(O)c2C(=O)O1
inhibition [1]: 15.7% (inactive) | red/green cell ratio (normalised) [2, 21]: 1.02 (inactive) | normalised cell number [2, 22]: 1.02 | normalised cell number [2, 23]: 1.04 | activity remaining [3]: 103% (inactive)

COc1cc(OC)c(OC)cc1C=O
parasite load remaining [8]: 70.8% (inactive) | viability [8]: 91.7% | inhibition [1]: -2.13% (inactive) | red/green cell ratio (normalised) [2]: 1.04 (inactive) | normalised cell number [2, 22]: 1.13 | normalised cell number [2, 23]: 1.18 | activity remaining [3]: 109% (inactive) | fold change ([5]; stronger effect = lower value): 0.932 (inactive) | fold change [5, 24]: 0.878 | cell count [5, 25]: 9380 | cell count [5, 26]: 10100 | z-score [10, 27]: -0.272 (inactive) | z-score [10, 28]: 0.673 | luciferase signal [6]: 156 AU (inactive)

COc1ccc2c(c1O)-c1c(OC)c(OC)cc3c1[C@H](C2)N(C)CC3
fluorescence slope change [11]: 13.7% (inactive) | survival [12]: 5.58 (inactive) | parasite load remaining [8]: 125% (inactive) and 105% (inactive) and 60.3% (inactive) | viability [8]: 106% and 65% and 79.8% | inhibition [1]: 3.42% (inactive) | red/green cell ratio (normalised) [2]: 1.1 (inactive) | normalised cell number [2, 22]: 0.99 | normalised cell number [2, 23]: 1.09 | activity remaining [3]: 116% (inactive) | fold change ([5]; stronger effect = lower value): 0.862 (inactive) | fold change [5, 24]: 1.06 | cell count [5, 25]: 9380 | cell count [5, 26]: 10900 | luciferase signal [6]: 72 AU (inactive)

CC[C@@H]1C(=O)OC[C@@H]1Cc1cncn1C
fluorescence slope change [11]: 105% (active) | inhibition [13]: 5.24% | score [14]: 1.3 | rescue above control [15]: 1.26 | cytochrome c release ratio [16]: 1.64 | inhibition of aggregation [17]: 35.3% | glutamate uptake change [18]: 4.33% | inclusion score [19]: 2 | aggregation suppression score [20]: 1.4 | survival [12]: 5.75 (inactive) | inhibition [1]: -6.49% (inactive) | red/green cell ratio (normalised) [2, 21]: 1.18 (inactive) | normalised cell number [2, 22]: 0.97 | normalised cell number [2, 23]: 1.14 | activity remaining [3]: 115% (inactive) | remaining activity [4]: 112% (inactive) and 106% (inactive) | z-score [10, 27]: 0.213 (inactive) | z-score [10, 28]: -0.117 | remaining NAD [9]: 10 nM (inactive) | luciferase signal [6]: 44 AU (inactive) | z-score [7]: 0.47 (inactive) and 0.265 (inactive) and 0.26 (inactive)

ClC1C(Cl)C(Cl)C(Cl)C(Cl)C1Cl (configuration not stated)
inhibition [13]: 25.7% | score [14]: 0.3 | rescue above control [15]: -3.21 | cytochrome c release ratio [16]: 1.15 | inhibition of aggregation [17]: 69.4% | glutamate uptake change [18]: 1.02% | aggregation suppression score [20]: -0.101 | parasite load remaining [8]: 60.1% (inactive) | viability [8]: 93.4% | inhibition [1]: 7.58% (inactive) | red/green cell ratio (normalised) [2]: 1.19 (inactive) | normalised cell number [2, 22]: 1.23 | normalised cell number [2, 23]: 1.47 | activity remaining [3]: 113% (inactive) | fold change ([5]; stronger effect = lower value): 0.871 (inactive) | fold change [5, 24]: 1.71 | cell count [5, 25]: 10400 | cell count [5, 26]: 11900 | remaining NAD [9]: 10 nM (inactive) | luciferase signal [6]: 192 AU (inactive)

CN[C@@H]1[C@@H](O)C(OC2[C@@H](N)C[C@@H](N)[C@H](O[C@H]3O[C@H](C(C)O)[C@@H](O)[C@H](O)[C@H]3N)[C@H]2O)OC[C@]1(C)O (some centres not stated)
inhibition [1]: 15.2% (inactive) | red/green cell ratio (normalised) [2, 21]: 1.08 (inactive) | normalised cell number [2, 22]: 0.91 | normalised cell number [2, 23]: 0.99 | activity remaining [3]: 111% (inactive)

O=C1C=CC(=O)c2c(O)cccc21
inhibition [13]: -40.3% | score [14]: 0.54 | rescue above control [15]: 2.83 | cytochrome c release ratio [16]: 0.82 | inhibition of aggregation [17]: 100% | glutamate uptake change [18]: 42.9% | aggregation suppression score [20]: 0.876 | inhibition [1]: -2.17% (inactive) | red/green cell ratio (normalised) [2]: 0.98 (inactive) | normalised cell number [2, 22]: 1.05 | normalised cell number [2, 23]: 1.03 | activity remaining [3]: 127% (inactive) | fold change ([5]; stronger effect = lower value): 0.989 (inactive) | fold change [5, 24]: 0.796 | cell count [5, 25]: 2420 | cell count [5, 26]: 2440 | luciferase signal [6]: 52 AU (inactive)

COc1cc2c(cc1OC)C(C)NCC2 (configuration not stated)
survival [12]: 7.17 (inactive) | parasite load remaining [8]: 65.2% (inactive) and 87.3% (inactive) | viability [8]: 106% and 76.1% | inhibition [1]: -13.1% (inactive) | red/green cell ratio (normalised) [2]: 1.03 (inactive) | normalised cell number [2, 22]: 0.91 | normalised cell number [2, 23]: 0.94 | activity remaining [3]: 101% (inactive) | fold change ([5]; stronger effect = lower value): 0.83 (inactive) | fold change [5, 24]: 1.56 | cell count [5, 25]: 9140 | cell count [5, 26]: 11000 | luciferase signal [6]: 36 AU (inactive)

CCCCCCCCCCCCCCCC[n+]1ccccc1
inhibition [13]: 55.6% | score [14]: -0.08 | rescue above control [15]: 0 | cytochrome c release ratio [16]: 3.74 | inhibition of aggregation [17]: 52.2% | glutamate uptake change [18]: -18.1% | aggregation suppression score [20]: -0.00459 | parasite load remaining [8]: -0.13% (inactive) and -0.08% (inactive) | viability [8]: 14.3% and 4.9% | inhibition [1]: 10.7% (inactive) | red/green cell ratio (normalised) [2]: 0.76 (inactive) | normalised cell number [2, 22]: 0.52 | normalised cell number [2, 23]: 0.4 | activity remaining [3]: 111% (inactive) | fold change ([5]; stronger effect = lower value): 0.867 (inactive) and 0.767 (inactive) | fold change [5, 24]: 1.06 and 4.42 | cell count [5, 25]: 1850 and 1610 | cell count [5, 26]: 2130 and 2090 | z-score [10, 27]: -0.367 (inactive) | z-score [10, 28]: -0.303 | remaining NAD [9]: 10 nM (inactive) | luciferase signal [6]: 96 AU (inactive)
